Our source for the median seed-adjusted z-score values is PubChem BioAssay AID1347426 (Functional Genomics Laboratory (NCATS/FGL), 2020).

Among all 31,000 sequences or so, about 1,400 (4.5%) were called active. The full list was thinned out, with actives kept by preference. Unmarked numbers belong to inactive results.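 The calls were made as follows: active = median seed-adjusted z-score above 1 or below -1; inactive = the rest.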

This assay can be described thus: Novel Modifiers of Survival Motor Neuron (SMN) Protein: Gene Identification via Genome-wide siRNA Screen.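 Also: luminescence tracks full-length SMN protein made from the SMN2 reporter.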 The conditions noted are these: HEK293T SMN2-luciferase reporter, siRNA knockdown, 72 h; actives lie on both sides. The gist of the method: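 siRNA screen, 10418 genes ×3 siRNAs; 1 pmol/well, lipid reverse transfection into HEK293T SMN2-luc reporter line. 72 h, 37 °C, 5% CO2; ONE-Glo readout. Data: neg-ctrl normalized, log10, MAD; hit = MAD >1.0 or < -1.0.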
Take GAGAAAUCGUGCUCAGUUATT against CNOT8: the median seed-adjusted z-score is 0.375.

On to GGAUCGGGUGUAUCAACAATT against SRP54, for which the median seed-adjusted z-score was 0.203.

In the case of GAUGCAAACUAGUCCUGAATT against MLC1, the median seed-adjusted z-score was -0.284.

On to GCACCUAUGAGGAAAAUGATT against LAMB2, for which the median seed-adjusted z-score is 1.12 (active).

On to AUAGUUGACUAUUCUGAAATT against CCL18, for which the median seed-adjusted z-score is 0.169.

As to CCAUCGCUUUCAGCAGACATT against DLX6, the median seed-adjusted z-score was 0.0275.

For CACUGAUUCUGAAGGCGAATT against RPS6KA1, the median seed-adjusted z-score is 0.194.

As to ACUCUAUCCUUGCUUUGCATT against ZNF219, the median seed-adjusted z-score is 0.127.

On to CAGGUAUAUCAAUUUUUCATT against PRICKLE3, for which the median seed-adjusted z-score is 0.0332.

As to GGUCAAAGAGUUAUAGAUUTT against MKKS, the median seed-adjusted z-score is 1.03 (active).

For the sequence GCUUGAGAACUACCAGGUUTT against TAL2, the median seed-adjusted z-score is -0.395.

GGAGGGUUUUCACGAUGAATT against AP2B1: the median seed-adjusted z-score was -0.214.

With GCUUGUUCCUUCAAUUAAATT against ZNF41, the median seed-adjusted z-score is 0.342.

For the sequence CCAGAUUGCUAGUAUCUCATT against TRAK1, the median seed-adjusted z-score is 0.298.

Consider GGCUUGAGUUCAUUCAGAATT against PKN3, for which the median seed-adjusted z-score is 0.476.

For the sequence GGAAGUCUCUUGUCUGCAATT against RNASEL, the median seed-adjusted z-score was 0.

Take UGGACAUUCUUGCACCCAATT against CHTF18: the median seed-adjusted z-score was 0.371.

In the case of CCAACGAUCUGGACCGUGUTT against MED16, the median seed-adjusted z-score is -0.6.

As to GGCCCUUGGCCUUACUAUGTT against ACSM2B, the median seed-adjusted z-score was -0.0401.

For AGUGCAAAAACGUGCUGAATT against AURKAIP1, the median seed-adjusted z-score is 0.067.

In the case of GGCCGCUGCUUGUUUGUCATT against SLC13A3, the median seed-adjusted z-score is 0.0434.

Turning to CAACGACCGGAGGUAUAAATT against BPGM, the median seed-adjusted z-score was 0.408.

In the case of GAACCUUCGGGAGAACCUUTT against FKBPL, the median seed-adjusted z-score was -1.11 (active).

Take GCUGCGGCAUGAUCACUAATT against LBXCOR1: the median seed-adjusted z-score is 0.0938.

Take CAACCUAUCAUAUCUGUUUTT against SLC22A16: the median seed-adjusted z-score is 0.0878.

In the case of GGAUGAUCGUGACAAGUUUTT against ATP1B3, the median seed-adjusted z-score was -0.225.

Consider GAAGAGCAGUGUACCAUCATT against STARD8, for which the median seed-adjusted z-score is -0.135.

With CUCUGUGAAUUUGAAAUCATT against SNED1, the median seed-adjusted z-score is 0.148.

Turning to CCCAUAAUAUCAUUGAGAATT against SREBF2, the median seed-adjusted z-score is -0.606.

On to CCAGCUCCUUUAUCAAGCATT against RAD51, for which the median seed-adjusted z-score was 0.594.

Consider GGUUCGUGAAGUUCGUAAATT against UTP3, for which the median seed-adjusted z-score was -1.08 (active).

CAAUGUUCCUCUACCUCUATT against MAL2: the median seed-adjusted z-score is -0.604.

As to AGGGCACAUUCACCAGUGATT against GCG, the median seed-adjusted z-score was -1.18 (active).

Turning to GAUGCGAUUUGAUGAGAUATT against EPS15L1, the median seed-adjusted z-score is -0.0511.

As for GGUUAUAUACCACCUUAUATT against QRSL1, the median seed-adjusted z-score is -0.539.

Turning to GCUUUACAACAAUCACAUATT against AMIGO2, the median seed-adjusted z-score was -0.258.

Turning to CGAUGUCUAGAGAACAGCATT against LAMB1, the median seed-adjusted z-score is 1.07 (active).

Consider CUAUGGGUAUGACUACUUUTT against BPHL, for which the median seed-adjusted z-score is -0.161.

For the sequence GAACUUUAUUGCAAAGUUUTT against CSRP3, the median seed-adjusted z-score is 0.15.

GCAUAGAGGAGAUCUGUGATT against PROC: the median seed-adjusted z-score is -0.228.

With CCAUCACCCGUGAAGAGAATT against CRYAB, the median seed-adjusted z-score was 0.354.

With CACGCAGAGUUACCGAAAATT against SPEN, the median seed-adjusted z-score was -1.69 (active).

Take CUCUAGGAGUGACCACGAATT against LYPLAL1: the median seed-adjusted z-score is -0.425.

As for GUUAUUCCCUGUUCUCGAATT against ALDH5A1, the median seed-adjusted z-score is 0.339.

Turning to GUUCCUACGUGUACAACGATT against DNASE1L1, the median seed-adjusted z-score is 0.542.

In the case of CAGUGAAACUGCACCUCUATT against TGM1, the median seed-adjusted z-score is -0.286.

GGCCUUAGAUGAGUCCCUATT against PABPN1: the median seed-adjusted z-score was -0.757.

With GCAGCUGUUUGGAACCAAATT against TRIM47, the median seed-adjusted z-score was 0.707.

Regarding GGUUGUUGGUUGGACUGUUTT against GDE1, the median seed-adjusted z-score is -0.256.

As for CGAGUAUACAGUAUACAGATT against CHAF1B, the median seed-adjusted z-score was 0.634.

On to AGAGCAUCCUAAACGACCATT against SMUG1, for which the median seed-adjusted z-score was -1.38 (active).

Turning to CUUUUGCCUGUAGCCCAUATT against GCS1, the median seed-adjusted z-score was 0.819.

UCACGUCACUACUUAAAAATT against ZNF644: the median seed-adjusted z-score was 0.389.

CCUCGGAAGAGAUCACUAUTT against POU2F1: the median seed-adjusted z-score is 0.317.

GAACAACUCUUGUGAGAUUTT against STC2: the median seed-adjusted z-score was -0.00039.

For AAAGCGCAAUUGGUGGUAATT against DYNLT1, the median seed-adjusted z-score is 0.764.

With CGAAUGUCACCAUAUAUAATT against IL1RL1, the median seed-adjusted z-score was -0.286.

Regarding UGGAAUCUGUGGUAAAGAATT against HGS, the median seed-adjusted z-score is 1.16 (active).

Consider GCAGGGCAGUAAUCCUCAUTT against DLX6, for which the median seed-adjusted z-score was 0.0275.

As for GGAACGAAGAGAACUAGAATT against OFD1, the median seed-adjusted z-score was 0.

As for CAAAGGCGAUAACAUCUAUTT against UBE2E1, the median seed-adjusted z-score was 0.888.

Take GCAUCUAAAGAGCUACAGATT against ZNF584: the median seed-adjusted z-score was 0.172.

On to CCAACCUAAUUAUGGAGGATT against PCDHGB4, for which the median seed-adjusted z-score is 0.176.

CACUGUAACGACUUCCUUATT against CCIN: the median seed-adjusted z-score is 0.0472.

With ACAUAUAGGUAUCGACCAATT against PRICKLE2, the median seed-adjusted z-score was -1.12 (active).

Regarding CGGAUUGUCUAUUGCAUCATT against CALCRL, the median seed-adjusted z-score was 0.28.

Regarding CCUCAUCAACUCUGACAUATT against LMO2, the median seed-adjusted z-score was 0.

CUCUCUCUGCAACACCUUUTT against SLC39A3: the median seed-adjusted z-score is 0.0298.

For the sequence CGACCAAGAUUAUGGAAUUTT against ADAMTS17, the median seed-adjusted z-score is 0.257.

As for GCUACGGCGUGGACAAGAATT against RELB, the median seed-adjusted z-score is 1.16 (active).

With GAGUGCAAUUGGAACCUGATT against ARHGAP30, the median seed-adjusted z-score is 0.0946.

Regarding GACUUGUGAUACAAGCGUATT against RAD23B, the median seed-adjusted z-score was 0.639.

Consider GCAGGAUGAUCUCAAGUAUTT against MOBKL2B, for which the median seed-adjusted z-score is -0.613.

In the case of GGACCUAUGAGCAACGAAATT against ATP1A4, the median seed-adjusted z-score is 0.116.

Consider GAGUGAAGUAUAAUCCAUATT against TPH1, for which the median seed-adjusted z-score was -0.055.

Consider CAAGCAUGGUCUUUCUACUTT against TUBB2A, for which the median seed-adjusted z-score was 1.03 (active).

In the case of CAACUAGUGGAGAAGAUCATT against FAM63B, the median seed-adjusted z-score was 0.111.

Take GAAUAGAGAUCAAAUUCCATT against CD163: the median seed-adjusted z-score was 0.021.

Take GGACGGUACUACAGUGUAATT against HDAC8: the median seed-adjusted z-score was 0.835.

Turning to GGUGGUUGCUGUAUAUGGATT against KCTD9, the median seed-adjusted z-score was 1.31 (active).

Consider GACUGUCUUUGAAAAGAGATT against HESX1, for which the median seed-adjusted z-score is 0.3.

As for GGAGCUACUUAAUCGGGAUTT against ANGEL1, the median seed-adjusted z-score was -0.332.

In the case of GAGCUGAACUUGUCAUUCUTT against RANGAP1, the median seed-adjusted z-score was -0.0379.

For the sequence CUGCCGAACUUUUAAACAATT against MCHR2, the median seed-adjusted z-score is -0.658.

With CAUGUACUAUUUUCAGUAUTT against SETD8, the median seed-adjusted z-score is -1.52 (active).

Turning to CCAGUUUAUUGGAAACCGATT against NOP56, the median seed-adjusted z-score was 0.307.

On to GGUCUGGAGAAGGUGCAUATT against ANGPTL4, for which the median seed-adjusted z-score is 1.37 (active).

Turning to CAAGAAUGUUACUAACAAUTT against TPM4, the median seed-adjusted z-score is -0.407.

As for GGUUCGGCAUGAGUGUGAATT against ZNF187, the median seed-adjusted z-score is 0.419.

For GGAUGCACCACAUCUAGUATT against RPS6KA3, the median seed-adjusted z-score was -0.0233.

Regarding GGAUAUAAUGAGAUAUGUUTT against ETF1, the median seed-adjusted z-score was -1.12 (active).

For UAAUAAUUCUCACUCCUAATT against FZD5, the median seed-adjusted z-score was -0.129.

On to CAAAUCCAGUGGUGGGUAATT against S100A6, for which the median seed-adjusted z-score was -0.264.

For the sequence GGACAGUAGUGUGCAACGATT against LRIT1, the median seed-adjusted z-score is -0.611.

Regarding AGACCGACCUGGGCAUGAATT against SARM1, the median seed-adjusted z-score was 0.343.

On to GGAGUGCUAGAAUCUACUATT against HEPH, for which the median seed-adjusted z-score is -0.293.

In the case of GCUGAAAUCAAAAAGCGGATT against RAB1B, the median seed-adjusted z-score is 1.55 (active).

Consider GUACUGGAGUGAUGAGUUUTT against PARP12, for which the median seed-adjusted z-score was -0.287.

As to GGCAAUGCUUUACUAUGAATT against ABCG8, the median seed-adjusted z-score was -0.0233.

Consider GCAUAGGCCCAGUAACUUATT against SLC25A34, for which the median seed-adjusted z-score is -0.256.

With CGUCAGCGGUUUAGCUGGATT against SLC25A10, the median seed-adjusted z-score was -0.571.

In the case of AGGCCUUGGUGGAACAUGUTT against PSAP, the median seed-adjusted z-score is 0.107.

GGGAGGAUUUGAUCGGACATT against SPEN: the median seed-adjusted z-score is -1.69 (active).

As to AGAGGAUCCUGAACUCCAATT against MYO19, the median seed-adjusted z-score is 0.0987.

With GCUUUGGAGUCACAGGUCATT against EYA3, the median seed-adjusted z-score was -0.0191.

With CUACUUUUAUCUUGCAUAATT against ZNF264, the median seed-adjusted z-score was 0.617.

With GGCCUUUCCUUUACUGUCATT against ABCC4, the median seed-adjusted z-score was -1.66 (active).

As to CACCGUUCAUCUGCACAGATT against KATNA1, the median seed-adjusted z-score was -0.471.
